# Measured values: PubChem BioAssay (EPA / NIEHS)
# Results filed as inconclusive are left out. Calls of active or inactive are those of the source. How the source made its calls: active means hit-call score of the fitted dose curve at least 0.9, where 1 is the maximum; inconclusive means response in the unintended direction; inactive means score below 0.9.
# Target: human Peroxisome Proliferator-activated Receptor delta (PPARd), PPARD (gene 5467) (UniProt Q03181)
# Assay: ATG_PPARd_TRANS: Attagene TRANS-FACTORIAL HepG2 Assay for human Peroxisome Proliferator-activated Receptor delta (PPARd) (AID 2283002)
# Description: ATG_TRANS is a cell-based, multiplexed-readout assay that uses HepG2, a human liver cell line, with measurements taken at 24 hours after chemical dosing in a 24-well plate.ATG_PPARd_TRANS is one of 30 assay component(s) measured or calculated from the ATG_TRANS assay. It is designed to make measurements of mRNA induction, a form of inducible reporter, as detected with fluorescence intensity signals by Reverse transcription polymerase chain reaction (RT-PCR) and Capillary electrophoresis technology.Data from the assay component ATG_PPARd_TRANS was analyzed into 1 assay endpoint. This assay endpoint, ATG_PPARd_TRANS, was analyzed in the positive analysis fitting direction relative to DMSO as the negative control and baseline of activity. Using a type of inducible reporter, measures of mRNA for gain-of-signal activity can be used to understand the reporter gene at the transcription factor-level as they relate to the gene PPARD. Furthermore, this assay endpoint can be referred to as a primary readout, because this assay has produced multiple assay endpoints where this one serves a reporter gene function. To generalize the intended target to other relatable targets, this assay endpoint is annotated to the nuclear receptor intended target family, where the subfamily is non-steroidal.
# Human liver HepG2 cells are transiently transfected with multiple reporter transcription units (MRTUs) in 6-well plates using FuGene 6 reagent (Roche; 3 ml FuGene/1 mg DNA). The MRTU constructs are regulated by a cis-regulating element (promoter). […] A major difference between the CIS and TRANS system is that in CIS activities of endogenous TFs are measured, whereas the TRANS assay evaluates changes in activities of exogenous, chimeric NR-Gal4 proteins. […] At the end of 24 hour incubation, total RNA was isolated using TriZol reagent (Invitrogen). The isolated RNA is then reverse-transcribed using oligo(dT) primer and Mo-MLV reverse transcriptase (Invitrogen) with DNAse I (Ambion) treatment for 30 min. The one-tenth of the produced cDNA was amplified by PCR using Taq DNA polymerase (Invitrogen) and two reporter sequence-specific primers. The PCR products were fluorescently labeled by primer extension with 6-arboxyfluorescein (6-FAM) 5'-labeled reporter sequence-specific primer (2 min at 95 C, 20 s at 68 C and 10 min at 72 C) and these products were digested with 5U of HpaI (New England Biolabs) for 2h at 37 C. The fragments were purified using Qiaquick PCR columns (Qiagen), analyzed on an ABI 3130xL genetic analyzer (Applied Biosystems) with peak positions identified by using a set of X-rhodamine (ROX)-labeled MapMarker1000 molecular weight standards (BioVentures). The raw capillary electrophoresis data was processed using Attagraph software (Attagene).
# Chain of human Peroxisome Proliferator-activated Receptor delta (PPARd), PPARD (gene 5467) (Q03181 whole entry, looked up): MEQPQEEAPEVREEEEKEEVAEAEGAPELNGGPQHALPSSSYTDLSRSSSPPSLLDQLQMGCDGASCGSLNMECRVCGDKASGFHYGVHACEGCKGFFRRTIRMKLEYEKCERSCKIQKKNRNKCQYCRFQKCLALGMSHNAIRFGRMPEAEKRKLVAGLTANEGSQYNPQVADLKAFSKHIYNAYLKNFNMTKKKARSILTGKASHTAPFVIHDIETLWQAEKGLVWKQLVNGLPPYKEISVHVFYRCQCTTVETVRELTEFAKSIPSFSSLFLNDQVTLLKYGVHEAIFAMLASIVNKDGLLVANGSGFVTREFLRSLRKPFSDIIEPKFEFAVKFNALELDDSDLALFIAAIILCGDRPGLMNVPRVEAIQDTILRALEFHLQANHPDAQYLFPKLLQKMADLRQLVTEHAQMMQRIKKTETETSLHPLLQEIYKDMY
Structure (SMILES),outcome,AC50
CCOC(=O)c1ccccc1,inactive,
O=C1NC(=O)[C@@H]2CC=CC[C@H]12,inactive,
CCCCCCCCCC/C=C/C1CC(=O)OC1=O (stereo not given),inactive,
Brc1ccc(Oc2ccc(Br)cc2)cc1,inactive,
C[C@H]1C[C@H]2[C@@H]3CCC4=CC(=O)C=C[C@]4(C)[C@@]3(F)[C@@H](O)C[C@]2(C)[C@@]1(O)C(=O)CO,inactive,
COc1c2occc2cc2ccc(=O)oc12,inactive,
NC(=O)c1ccc([N+](=O)[O-])cc1Cl,inactive,
O=C(O)c1nc(Cl)c(Cl)c(Cl)c1Cl,inactive,
CC(=O)OC(C)(C)Cc1ccccc1,inactive,
C=CCOCC(CC)(CO)COCC=C,inactive,
CCC(C)(CCC(C)C)C(=O)O (stereo not given),inactive,
CN(C)Cc1cc(C(C)(C)C)c(O)c(C(C)(C)C)c1,inactive,
O=S(=O)(O)c1cccc2ccccc12,inactive,
CCCCNC(N)=O,inactive,
COCCCN,inactive,
O=C1CCCCCCCCCCCCCC1,inactive,
CCCCCCC1CCCC(=O)O1 (stereo not given),,52.6 µM (active)
Oc1cccc2ccccc12,inactive,
COC(=O)/C=C\C(=O)OC,inactive,
CC1=C(CC(=O)O)c2cc(F)ccc2/C1=C\c1ccc(S(C)=O)cc1 (stereo not given),inactive,

Structure (SMILES),outcome,AC50
CC(C)n1c(/C=C/[C@@H](O)C[C@@H](O)CC(=O)O)c(-c2ccc(F)cc2)c2ccccc21,inactive,
CCCc1c(OCCCCc2nn[nH]n2)ccc(C(C)=O)c1O,inactive,
[O-][n+]1ccc(Cl)cc1,inactive,
O=C(O)/C=C/C(=O)O,inactive,
Cc1cc(O)cc(C)c1Cl,inactive,
O=C(O)c1cc(Cl)cc(Cl)c1O,inactive,
Oc1ccc(Cl)cc1C1CCCC1,inactive,
c1cc(N(CC2CO2)CC2CO2)ccc1Cc1ccc(N(CC2CO2)CC2CO2)cc1 (stereo not given),inactive,
O=C(O)/C=C\C(=O)O,inactive,
CCCCCCOC(=O)CCCCCCCC(=O)OCCCCCC,inactive,
Sc1nc2ccccc2s1,inactive,
O=C(Oc1ccccc1)c1ccccc1,inactive,
CCC(C)C1N=C(C)C(C)S1 (stereo not given),inactive,
CC/C=C\CC/C=C/C(OCC)OCC,inactive,
CC/C=C\CCCCCO,inactive,
CC(C)(Oc1ccc(Cl)cc1)C(=O)O,inactive,
C=CCOC(=O)C(=C)C,inactive,
C[Si](C)(C)O[Si](C)(C)O[Si](C)(C)C,inactive,
COC(OC)C(C)c1ccccc1 (stereo not given),inactive,
CCCCCC[C@@H](O)C/C=C\CCCCCCCC(=O)O,,27.3 µM (active)
